Bioassay records as filed in PubChem BioAssay.
Most compounds without a hit are left out; they make up all but 4.8% or so of the library.
ssDAF12 agonist: activators of S. stercoralis DAF-12 nuclear receptor | HEK293 ssDAF-12/GRIP1 lit1-tk-luc reporter, luminescence; % of 3 µM dafachronic acid response | activation, % at 6.8 µM | 370,000 tested, 1% active | AID 652126;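 active means activation above the mean over all tested compounds plus 3 SD, cut at about 0.9% in these data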;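 further: 0% = DMSO-only wells and 100% = 3 µM delta7-dafachronic acid wells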
DAX1 inh-1: blocks DAX1 repression of SF-1 activated StAR promoter | 370,000 tested, 1.1% active | inhibition, % at 6.8 µM | HEK293T StAR-luciferase reporter, SF-1/DAX-1 repression relief | AID 652010;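 active means inhibition above the mean over all tested compounds plus 3 SD, cut at about 3.6% in these data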;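 further: 0% = DAX-1 cells with DMSO and 100% = cells lacking DAX-1 with DMSO; higher inhibition means more luminescence from relief of DAX-1 repression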
hgDAF-12 ag: agonists of H. glycines DAF-12 nuclear receptor. 370,000 tested, 1.8% active. HEK293 GAL4-hgDAF12 UAS-luciferase reporter, agonist luminescence; normalized to butyrate control. activation, % at 6.8 µM;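 active means activation above a cutoff set at the mean of all screened compounds plus 3 SD, cut at about 10% in these data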;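 further: 0% = DMSO wells and 100% = sodium butyrate wells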
SMARCA2 activ: activators of SMARCA2 function; MG213 cells, MMTV-luciferase reporter, dexamethasone, overnight; activation, % at 9.1 µM; 370,000 tested, 1% active; in the data active means activation above about 7.8%;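 further: 0% = vehicle wells and 100% = reference activator wells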
hcDAF-12 act: activates DAF-12 receptor from parasite H. contortus | HEK293 hcDAF-12 lit1-tk-luc reporter, luminescence; 0% DMSO, 100% Δ7-dafachronic acid | 370,000 tested, 1.4% active | activation, % at 6.8 µM;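 active means activation above the mean of all tested compounds plus 3 SD, cut at about 5.5% in these data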;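 further: 100% = response to 3 µM Δ7-dafachronic acid high control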
DAX1 inh-2: inhibitors of human orphan nuclear receptor DAX1 (NR0B1); P51843; HEK293 Gal4-DAX1 luciferase reporter, luminescence; inhibition, % at 6.75 µM; 340,000 tested, 0.99% active;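 active means inhibition above the mean over all tested compounds plus 3 SD, cut at about 4.2% in these data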;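 further: 0% = DAX1-transfected cells with DMSO and 100% = empty-vector control cells with DMSO; inhibition shows as a rise in luminescence from relieved DAX1 repression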
Target sequence (P51843 207-470 limits assumed): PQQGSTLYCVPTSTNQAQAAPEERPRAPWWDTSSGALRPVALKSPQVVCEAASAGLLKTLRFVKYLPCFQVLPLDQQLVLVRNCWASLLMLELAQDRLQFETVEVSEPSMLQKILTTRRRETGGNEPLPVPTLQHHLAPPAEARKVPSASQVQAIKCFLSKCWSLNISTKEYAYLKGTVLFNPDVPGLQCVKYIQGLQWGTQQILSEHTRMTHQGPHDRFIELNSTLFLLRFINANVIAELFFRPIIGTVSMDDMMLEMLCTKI
* hit, by the source's call; / = not tested or not shown.

SMILES	ssDAF12 agonist	DAX1 inh-1	hgDAF-12 ag	SMARCA2 activ	hcDAF-12 act	DAX1 inh-2
O=C(/C=C/c1ccc2c(c1)OCO2)c1ccc[nH]1	0	2	11*	8	3	3
O=C(CNC(=O)c1ccco1)OCC(=O)c1ccccc1Cl	-1	0	9	-2	1	0
O=C(Nc1ccc(N2CCCC2)cc1)c1cccc(Cl)c1	0	3	12*	4	6.0*	2
O=C(c1ccc(Cl)cc1)c1c[nH]cc1-c1ccccc1	-1	-1	-3	-2	-2	1
O=C(NNc1nc2ccccc2s1)Nc1ccc(F)cc1	0	1	10	0	5	6.0*
O=C(N/N=C/c1cccc(F)c1)c1csc2c1CCCC2	0	3	6	5	4	2
COc1ccccc1NC(=O)N1CCCC(C(=O)Nc2cccc(C)c2C)C1 (configuration not stated)	-1	0	0	-2	0	7.5*
COC(=O)[C@H](C)N(Cc1cn(Cc2ccccc2)nn1)S(=O)(=O)c1ccccc1Br	-1	-1	2	7.8*	-1	/
COC(=O)c1ccc(N=Cc2c(-c3ccccc3)[nH][nH]c2=O)cc1	1.5*	0	-2	2	3	0
COc1ccc2c(CC(=O)N3CCc4ccccc43)coc2c1	1	3	10	4	5.8*	1
Cc1cc(OCC(=O)NC(C)C)ccc1Cl	-1	1	-2	-3	-2	0
O=C(NC1CCCCC1)c1ccc([N+](=O)[O-])cc1	1	3.7*	6	0	1	1
COc1ccc(C(=O)C[n+]2cc(Br)cc3ccccc32)cc1[N+](=O)[O-]	1.0*	0	2	-2	5.9*	-1
Cn1c(=N)n(CC(=O)O)c2ccccc21	-1	0	1	1	3	1
COc1ccc(C2=NOC(CN3C(=O)c4ccccc4S3(=O)=O)C2)cc1 (configuration not stated)	1	2	12*	4	4	1
Cc1noc(C)c1S(=O)(=O)N1CCCC(C(=O)NCC2CCCO2)C1 (configuration not stated)	-1	-1	3	-10	0	1
COc1ccc(C=NNc2ccc([N+](=O)[O-])cn2)cc1	0	3	11*	4	2	2
CCN(CC)C(=O)CSc1ncnc2c(-c3cccs3)nsc12	0.9*	1	2	4	2	1
CCc1ccc(Nc2nnc(SCC(=O)N(C)C3CCS(=O)(=O)C3)s2)cc1 (configuration not stated)	0	2	12*	4	1	1
COc1ccc(Nc2ccc([N+](=O)[O-])cc2[N+](=O)[O-])cc1	-2	0	-1	1	-1	6.3*
N=c1n(CCN2CCCCC2)c2ccccc2n1CC(=O)c1cccc([N+](=O)[O-])c1	-1	0	3	8.6*	2	2
CC(=O)NS(=O)(=O)c1ccc(NS(=O)(=O)c2ccc3ccccc3c2)cc1	-1	0	0	-1	0	4.7*
NS(=O)(=O)c1ccc(NC(=O)Nc2ccc(Cl)cc2)cc1	-2	-1	12*	2	1	0
Cc1ccsc1C(=O)NNC(=O)c1ccccc1F	0	1	7	2	0	4
COc1ccc(C(=O)NCCSCc2ccc(Cl)cc2)cc1OC	-1	0	1	0	-3	0
SMILES	ssDAF12 agonist	DAX1 inh-1	hgDAF-12 ag	SMARCA2 activ	hcDAF-12 act	DAX1 inh-2
CCn1cc(C(=O)NCc2ccc3c(c2)OCO3)c(=O)c2cc(S(=O)(=O)N(C)C)ccc21	-2	-1	-3	-4	0	-2
CCOC(=O)c1ccc2[nH]c3ccccc3c2c1	0	1	11*	3	3	8.0*
Cc1ccc(NC(=O)c2ccc(OC(=O)COc3ccc(Cl)cc3C)cc2)cc1	0	3.9*	13*	3	6.1*	1
O=C(O)[C@@H]1CCCN1C(=O)COc1ccc2c3c(c(=O)oc2c1)CCC3	-1	0	-1	0	-1	1
Cc1cccc(-c2noc(-c3ccoc3C)n2)c1	0	1	5	3	0	1
Cn1c(N)c(C(=O)CCl)c(=O)n(Cc2ccccc2)c1=O	-1	0	0	0	-2	0
O=S(=O)(c1ccc(OC(F)(F)F)cc1)N1CCCC(N2CCOCC2)C1 (configuration not stated)	-1	0	2	-3	0	4.6*
Cc1ccc(O)c(C(=O)CC(=O)c2ccc(C(C)(C)C)cc2)c1	-1	1	11*	1	1	3
Cc1cccnc1NC(=O)Nc1ccc(Cl)cc1	0	1	7	5	3	4.3*
COc1ccc(CCNC(=O)c2ccccc2)cc1	-1	0	2	0	-1	0
NC(=O)C1CCN(C(=O)c2ccc(CS(=O)(=O)c3c(Cl)cccc3Cl)o2)CC1	-1	0	4	-1	-1	6.9*
COc1ccccc1Nc1nc(N)nc(CSc2nccn2C)n1	-1	0	3	-1	1	-1
COc1cc(C2C3=C(CC(C)(C)CC3=O)Nc3c2c(=O)[nH]c(=O)n3Cc2ccccc2)ccc1O (configuration not stated)	-1	0	1	-2	-1	4.3*
CCC(C(=O)NCCCN1CCN(C)CC1)n1nc(C)c2sc3ccccc3c2c1=O (configuration not stated)	-1	0	0	0	0	0
CCOC(=O)CSc1nc(Cc2ccccc2)nc2ccccc12	-1	0	-1	2	-3	4.3*
CN(C)c1ccc(P(=O)(COc2ccc([N+](=O)[O-])cc2)c2ccc(N(C)C)cc2)cc1	-2	0	-3	-6	-1	/
COc1cccc(-c2nc(CS(=O)(=O)CC(=O)NCc3ccc4c(c3)OCO4)c(C)o2)c1	-1	0	-2	-3	-3	0
COc1ccccc1N1CCN(/N=C\c2ccccc2)CC1	-1	1	5	1	3	5.1*
C/C(=N\NC(=O)c1c(Br)c(C)nn1C)c1cccc(NC(=O)c2ccccc2F)c1	-2	0	-1	1	-1	-1
Nc1nc(-c2ccc(Br)cc2)cs1	0	1	3	2	1	0
COc1cccc(CN2CCN(Cc3cc(OC)c(OC)c(OC)c3)CC2)c1OC	1.3*	0	2	-2	4	-2
CCCc1cc(C(=O)Cc2ccc(F)cc2)c(O)cc1O	-1	0	0	-1	-1	0
O=c1c2ccccc2sn1-c1ccc(S(=O)(=O)N2CCCCC2)cc1	1.1*	0	2	-1	0	-1
C[C@@H]1CN([C@@H](C)CO)C(=O)c2cc(Br)cnc2O[C@H]1CN(C)C(=O)c1cccc(F)c1	-1	0	0	-3	-1	1
